Paper PMC5540273 (PLoS ONE, 2017)

How the values were obtained:
Conditions in all cases: concentration: 1 μM, replicates: in singlicate; n = 1
CDK8 = test system: CDK8
CDK9 = test system: CDK9
CDKL1 = test system: CDKL1
CDKL2 = test system: CDKL2
CDKL3 = test system: CDKL3
CDKL5 = test system: CDKL5
CHEK1 = test system: CHEK1
CHEK2 = test system: CHEK2
CIT = test system: CIT
CLK1 = test system: CLK1
CLK2 = test system: CLK2
CLK3 = test system: CLK3
CLK4 = test system: CLK4
CSF1R-autoinhibited = test system: CSF1R-autoinhibited
CSF1R = test system: CSF1R
CSK = test system: CSK
CSNK1A1L = test system: CSNK1A1L
CSNK1A1 = test system: CSNK1A1
CSNK1D = test system: CSNK1D
CSNK1E = test system: CSNK1E
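Further: KINOMEscan kinase panel screen.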

SMILES | %Inh (CDK8) [%] | %Inh (CDK9) [%] | %Inh (CDKL1) [%] | %Inh (CDKL2) [%] | %Inh (CDKL3) [%] | %Inh (CDKL5) [%] | %Inh (CHEK1) [%] | %Inh (CHEK2) [%] | %Inh (CIT) [%] | %Inh (CLK1) [%] | %Inh (CLK2) [%] | %Inh (CLK3) [%] | %Inh (CLK4) [%] | %Inh (CSF1R-autoinhibited) [%] | %Inh (CSF1R) [%] | %Inh (CSK) [%] | %Inh (CSNK1A1L) [%] | %Inh (CSNK1A1) [%] | %Inh (CSNK1D) [%] | %Inh (CSNK1E) [%]
CN(C)Cc1ccc(-c2ccc3c(Nc4ccc(Oc5ccccn5)cc4)ccnc3c2)o1 [GW567148] | 4 | 0 | 0 | 11 | 0 | 0 | 0 | 82 | 0 | 0 | 0 | 12 | 0 | 11 | 38 | 82 | 9 | 0 | 0 | 23
COc1ccc(Nc2nccc(NCCNC(=O)c3cc4ccccc4s3)n2)cc1 [GSK1379896] | 15 | 0 | 0 | 23 | 0 | 0 | 0 | 0 | 5 | 20 | 0 | 0 | 0 | 0 | 0 | 0 | 0 | 0 | 8 | 16
CCc1ccc(-c2ccc3c(c2)-c2c(cnn2C)S(=O)(=O)N3C)cc1 | 0 | 0 | 0 | 0 | 20 | 0 | 0 | 0 | 8 | 22 | 13 | 0 | 10 | 9 | 3 | 0 | 0 | 0 | 0 | 1
CC(C)(C)c1ccc2nccc(Nc3cccc(O)c3)c2c1 [GW856795] | 68 | 0 | 8 | 0 | 19 | 0 | 74 | 0 | 21 | 17 | 0 | 0 | 0 | 54 | 12 | 0 | 0 | 26 | 0 | 0
COc1cccc(C(=O)Nc2cccc(Oc3ccc4nc(NC(=O)C5CC5)cn4n3)c2)c1 | 38 | 0 | 58 | 26 | 7 | 0 | 15 | 0 | 96.5 | 30 | 16 | 5 | 0 | 94.2 | 100 | 17 | 17 | 29 | 1 | 19
O=C(Nc1cccc(-c2nn3ccccc3c2-c2ccnc(Nc3cccc(F)c3)n2)c1)c1c(F)ccc(F)c1Cl [GSK357952] | 6 | 0 | 15 | 25 | 0 | 0 | 15 | 0 | 7 | 24 | 0 | 0 | 11 | 0 | 93.3 | 20 | 7 | 2 | 0 | 40
Cn1cc(-c2ccc3c(c2)CCN3C(=O)Cc2cccc(F)c2)c2c(N)ncnc21 [GSK2603358] | 97.8 | 7 | 6 | 43 | 0 | 0 | 5 | 0 | 20 | 18 | 0 | 0 | 39 | 26 | 94.7 | 14 | 5 | 0 | 20 | 77
COc1cc(Nc2nccc(N3CCC(NC(=O)Nc4cccc(C(C)=O)c4)C3)n2)cc(OC)c1OC (stereo not drawn) [GSK1379753] | 27 | 0 | 17 | 46 | 0 | 0 | 0 | 0 | 11 | 16 | 0 | 11 | 0 | 0 | 31 | 0 | 0 | 0 | 3 | 18
O=C(Nc1cccc(-c2nn3ccccc3c2-c2ccnc(Nc3cccc(C(F)(F)F)c3)n2)c1)c1c(F)cccc1F [GSK292658] | 14 | 0 | 0 | 24 | 0 | 0 | 10 | 0 | 44 | 23 | 0 | 0 | 8 | 0 | 89 | 31 | 5 | 16 | 2 | 46
